Source: PubChem BioAssay AID1928 (Vanderbilt High Throughput Screening Facility, 2009)
Calls of active or inactive are those of the source. No rule for the calls is given here.

Molecular target: Muscarinic acetylcholine receptor M5 (Homo sapiens) (UniProt P08912)
Assay: ACh potency shift at human M5 – cell-based, analogs, calcium, selectivity assay for M4 PAM project, SAR follow-up (AID 1928)
Settings: hM5-expressing cells, ACh CRC fold-shift; series mostly up to 1 µM; ACh response, % max: at the top concentration

Chain of Muscarinic acetylcholine receptor M5 (Homo sapiens) (P08912 whole entry, looked up): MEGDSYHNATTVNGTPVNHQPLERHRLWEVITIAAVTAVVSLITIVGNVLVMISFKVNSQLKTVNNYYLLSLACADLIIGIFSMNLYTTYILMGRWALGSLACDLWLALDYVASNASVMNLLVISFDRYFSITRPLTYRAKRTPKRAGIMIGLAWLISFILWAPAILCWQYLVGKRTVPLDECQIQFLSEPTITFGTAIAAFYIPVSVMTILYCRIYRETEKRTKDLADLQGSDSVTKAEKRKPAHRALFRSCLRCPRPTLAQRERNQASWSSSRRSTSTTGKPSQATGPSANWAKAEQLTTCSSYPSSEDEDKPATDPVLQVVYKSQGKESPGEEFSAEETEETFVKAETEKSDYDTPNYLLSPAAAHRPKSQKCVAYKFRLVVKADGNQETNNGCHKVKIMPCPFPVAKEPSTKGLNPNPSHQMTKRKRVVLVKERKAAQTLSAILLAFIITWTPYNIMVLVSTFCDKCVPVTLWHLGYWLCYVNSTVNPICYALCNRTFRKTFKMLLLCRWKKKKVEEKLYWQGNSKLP

ACh response, % max, inactive:
Cc1cc(OCc2ccncc2)nc2sc(C(=O)NCc3cccc(F)c3F)c(N)c12 92.3, Cc1cc(OCCN2CCOCC2)nc2sc(C(=O)NC(C)(C)C)c(N)c12 93.7, Cc1cc(OCc2ccncc2)nc2sc(C(=O)NCc3cc(F)ccc3F)c(N)c12 92.8, COc1ccc(CNC(=O)c2sc3nc(OCc4ccncc4)cc(C)c3c2N)cc1 96.3
